# Data reported in PubChem BioAssay (EPA / NIEHS).
# Several values for one entry are separate records, joined by “and”; a condition that tells them apart may be missing. Equal values may be shown once. Some compounds were tested as several samples or in several runs, with calls that do not always agree. Activity calls are given as the source filed them. The calls were made as follows: active = hit-call score of the fitted dose curve at least 0.9, where 1 is the maximum; inactive = score below 0.9.
# Experiments:
# [1] = read-out: Interleukin-1 alpha (IL1a), IL1A (gene 3552); assay: BSK_BF4T_IL1a: BioMAP Diversity Plus: BF4T Assay for Interleukin-1 alpha (IL1a) Biomarker Activity (AID 2284264); details: primary human bronchial epithelial cells with fibroblasts
# Procedure, shortened: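 Human bronchial epithelial cells co-cultured with dermal fibroblasts, dosed and read at 24 h. Secreted/surface IL-1α quantified by ELISA; gain-of-signal fitted relative to DMSO baseline. Parallel SRB total-protein staining tracked cytotoxicity.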
# Decorin, DCN (gene 1634) = assay: BSK_MyoF_Decorin: BioMAP Diversity Plus: MyoF Assay for Decorin Biomarker Activity (AID 2284265); details: primary human lung fibroblasts
# Procedure: (§1) BSK_MyoF is a cell-based, multiplexed-readout assay that uses lung fibroblasts, […], with measurements taken at 24 hours after chemical dosing in a microplate: 96-well plate.BSK_MyoF_Decorin is an assay component measured in the BSK_MyoF assay. It measures Decorin antibody related to regulation of gene expression using ELISA technology.Data from the assay component BSK_MyoF_Decorin was analyzed at the endpoint, BSK_MyoF_Decorin, in the positive analysis fitting direction relative to DMSO as the negative control and baseline of activity. Using a type of binding reporter, gain or loss-of-signal activity can be used to understand protein changes. […]
# (§2) The levels of cell surface (or secreted, indicated by the prefix "s") biomarker endpoints were measured by ELISA. Overt cytotoxicity to cells in confluent adherent cultures (all systems other than the BT system) was assessed by measuring total protein levels using sulforhodamine B (SRB) staining in parallel cultures at the time of biomarker measurements, indicated as SRB endpoints. For proliferation assays for adherent cell types, individual cell types are cultured at sub-confluence and relative cell numbers quantified by SRB staining at time points optimized for each system (48 h: 3C and CASM3C systems; 72 h: BT and HDF3CGF systems; 96 h: SAg system). […] Plates were read after 6 h.
# KRT18 (gene 3875) = assay: BSK_BF4T_Keratin818: BioMAP Diversity Plus: BF4T Assay for Keratin 818 Biomarker Activity (AID 2284266); details: primary human bronchial epithelial cells with fibroblasts
# Procedure, shortened: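 Co-culture of human bronchial epithelial cells and dermal fibroblasts, chemical exposure 24 h. Keratin 8/18 measured by ELISA; positive-direction fit vs DMSO. SRB total protein run in parallel cultures for cytotoxicity.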
# [2] = BSK_MyoF_SRB: Viability Assessment in the BioMAP Diversity Plus: MyoF Assay (AID 2284267); details: primary human lung fibroblasts;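 also: total protein by SRB absorbance in parallel cultures as cytotoxicity measure; cells assessed 24 h after compound addition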
# Procedure, shortened: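 Human lung fibroblasts, 24 h after chemical dosing; total protein measured by 0.1% sulforhodamine B staining after 10% TCA fixation, read at 560 nm, fitted relative to DMSO baseline.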
# [3] = read-out: Matrix Metallopeptidase 1 (MMP1), MMP1 (gene 4312); assay: BSK_MyoF_MMP1: BioMAP Diversity Plus: MyoF Assay for Matrix Metallopeptidase 1 (MMP1) Biomarker Activity (AID 2284268); details: primary human lung fibroblasts
# Procedure, shortened: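 Lung fibroblast cultures were dosed with test chemicals and, after 24 h, MMP1 levels were measured by ELISA; responses were referenced to DMSO and analysed for increases.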
# [4] = read-out: TIMP metallopeptidase inhibitor 1 (TIMP1), TIMP1 (gene 7076); assay: BSK_MyoF_TIMP1: BioMAP Diversity Plus: MyoF Assay for TIMP metallopeptidase inhibitor 1 (TIMP1) Biomarker Activity (AID 2284269); details: primary human lung fibroblasts
# Procedure: as §1, with “plate.BSK_MyoF_TIMP1” for “plate.BSK_MyoF_Decorin”, “TIMP-1” for “Decorin”, “BSK_MyoF_TIMP1” for “BSK_MyoF_Decorin”, “BSK_MyoF_TIMP1,” for “BSK_MyoF_Decorin,”
# as §2
# [5] = read-out: Matrix Metallopeptidase 1 (MMP1), MMP1 (gene 4312); assay: BSK_BF4T_MMP1: BioMAP Diversity Plus: BF4T Assay for Matrix Metallopeptidase 1 (MMP1) Biomarker Activity (AID 2284270); details: primary human bronchial epithelial cells with fibroblasts
# Procedure, shortened: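 Co-culture of human bronchial epithelial cells and dermal fibroblasts; MMP-1 levels measured by ELISA 24 hours after chemical dosing, relative to DMSO. Cytotoxicity checked in parallel cultures by SRB total-protein staining.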
# [6] = read-out: Matrix Metallopeptidase 3 (MMP3), MMP3 (gene 4314); assay: BSK_BF4T_MMP3: BioMAP Diversity Plus: BF4T Assay for Matrix Metallopeptidase 3 (MMP3) Biomarker Activity (AID 2284271); details: primary human bronchial epithelial cells with fibroblasts
# Procedure, shortened: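 Co-culture of human bronchial epithelial cells and dermal fibroblasts dosed 24 h; MMP-3 measured by ELISA, positive-direction fit versus DMSO. Cytotoxicity tracked by SRB total-protein staining (560 nm) in parallel cultures.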
# [7] = read-out: Tissue plasminogen activator (tPA), PLAT (gene 5327); assay: BSK_BF4T_tPA: BioMAP Diversity Plus: BF4T Assay for Tissue plasminogen activator (tPA) Biomarker Activity (AID 2284272); details: primary human bronchial epithelial cells with fibroblasts
# Procedure, shortened: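 tPA level quantified by ELISA at 24 h post-treatment in bronchial epithelial/dermal fibroblast co-cultures, gain of signal scored against DMSO baseline. Parallel cultures stained with 0.1% SRB (560 nm) to flag overt cytotoxicity.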
# [8] = read-out: Plasminogen Activator Inhibitor-1 (PAI1), SERPINE1 (gene 5054); assay: BSK_BF4T_PAI1: BioMAP Diversity Plus: BF4T Assay for Plasminogen Activator Inhibitor-1 (PAI1) Biomarker Activity (AID 2284273); details: primary human bronchial epithelial cells with fibroblasts
# Procedure: as §1, with “BSK_BF4T” for “BSK_MyoF”, “bronchial epithelial cells and dermal” for “lung”, “plate.BSK_BF4T_PAI1” for “plate.BSK_MyoF_Decorin”, “PAI-1” for “Decorin”, “BSK_BF4T_PAI1” for “BSK_MyoF_Decorin”, “BSK_BF4T_PAI1,” for “BSK_MyoF_Decorin,”
# as §2
smiles,measurement,setting,value
CCNS(=O)(=O)C(F)(F)C(F)(F)C(F)(F)C(F)(F)C(F)(F)C(F)(F)C(F)(F)C(F)(F)F,AC50,[1],36.5 µM (active) and 44.4 µM (active)
same,AC50,"Decorin, DCN (gene 1634)",40.9 µM (active) and 45.6 µM (active)
same,AC50,KRT18 (gene 3875),15.3 µM (active) and 22.5 µM (active)
same,AC50,[2],48.8 µM (active) and 50.9 µM (active)
same,outcome,[3],inactive
same,AC50,[4],38.9 µM (active) and 31.6 µM (active)
same,AC50,[5],30 µM (active)
same,outcome,[6],inactive
same,AC50,[7],7.68 µM (active) and 8.65 µM (active)
same,AC50,[8],41.2 µM (active)
same,outcome,[8],inactive
